Reference: PubChem BioAssay AID463173 (ICCB-Longwood Screening Facility, Harvard Medical School, 2010)
In all, about 52,000 compounds went through this assay and about 1,700 (3.3%) were called active. Rule as the data show it: active = survival mostly below about 52% (no sharp cut-off); inactive = mostly above about 56%. The full list was thinned out, with actives kept by preference.

The compounds below were run on Wild type (assay: S. aureus survival, RN4220 and DeltatarO strains – OD600, teichoic acid synthesis inhibitors, primary screen (AID 463173)). Settings: S. aureus RN4220 wild type/DeltatarO growth, OD600, 18 h, active compounds read low, screened at 18.75 µg/mL (by protocol).

| SMILES | survival |
| --- | --- |
| CCOC(=O)c1c(NC(=O)c2ccc(S(=O)(=O)N(CC)CC)cc2)sc2c1CCCCC2 | 80% (inactive) |
| CC(=O)N(Cc1cccnc1)c1nc2c(C)c(C)ccc2s1 | 71% (inactive) |
| O=C(O)c1ccccc1NC(=O)N1c2ccccc2Sc2ccccc21 | 28% (inactive) |
| COc1ccc(-c2nnc(SCC(=O)Nc3cccc(C(F)(F)F)c3)s2)cc1 | 99% (inactive) |
| COc1ccc(NC(=O)C2CCN(C(=O)c3sc4nc[nH]c(=O)c4c3C)CC2)c(OC)c1 | 81% (inactive) |
| CCc1nn2c(=O)cc(COC(=O)Cc3ccccc3)nc2s1 | 59% (inactive) |
| COc1ccc(-c2cc(C(=O)Oc3ccc(C)cc3)c3ccccc3n2)cc1 | 4% (active) |
| CCOc1ccc(OCC)c(NC(=O)c2cnc(SC)nc2-c2ccccc2)c1 | 0% (active) |
| Cc1ccc(-n2ncc3c(NCCCc4ccccc4)ncnc32)cc1 | 69% (inactive) |
| Cc1ccc2c(c1)c(=O)c(C(=O)c1ccncc1)cn2CC(=O)Nc1c(C)cccc1C | 72% (inactive) |
| Cc1ccc(N2CCN(S(=O)(=O)c3cc(C(=O)Nc4cc(Cl)cc(Cl)c4)ccc3F)CC2C)cc1 (stereo not drawn) | 71% (inactive) |
| COC(=O)c1c(NC(=O)CCCOc2cccc(C)c2)sc2c1C(C(=O)OC)CC2 (stereo not drawn) | -3% (active) |
| CCC(O)c1nc2ccccc2n1Cc1cc(C)ccc1C (stereo not drawn) | 99% (inactive) |
| CCC(C)NC(=O)CSc1c2c(nc3cc(Cl)ccc13)CCCC2 (stereo not drawn) | 82% (inactive) |
| Cc1c(-c2nc(-c3ccc4c(c3)OCO4)no2)nnn1-c1ccc(C(C)C)cc1 | 73% (inactive) |
| O=C(CCCCn1c(=O)c2ccccc2n(Cc2ccccc2Cl)c1=O)NCCc1ccccc1 | 132% (inactive) |
| CCCn1c(SCC(=O)c2ccc3c(c2)OCCO3)nnc1-c1ccco1 | 100% (inactive) |
| Cc1ccc(Cn2c(=O)n(-c3ccc(C)c(C)c3)c(=O)c3c(C)c(C)sc32)cc1 | 46% (active) |
| O=C(NCc1ccc(F)cc1)C(=O)NCC(c1ccco1)S(=O)(=O)c1cccs1 (stereo not drawn) | 0% (active) |
| O=C(NC1CCCCC1)c1cccnc1Nc1ccccc1F | 113% (inactive) |
| CCCCN(CC)C(=O)c1cc2c(=O)n3cccc(C)c3nc2s1 | 77% (inactive) |
| COc1ccc(S(=O)(=O)n2nc(C)c(S(=O)(=O)N3CCC(C)CC3)c2C)cc1OC | 81% (inactive) |
| COc1ccc(-c2cc(C(=O)Oc3cccc(C)c3)c3cc(C)ccc3n2)cc1 | 19% (inactive) |
| CC(=O)N1CCc2cc(S(=O)(=O)NC(CC(C)C)C(=O)NCCc3cccc(C)c3)ccc21 (stereo not drawn) | 76% (inactive) |
| Cc1ccc(NC(=O)Cn2c(=O)n(-c3ccccc3)c(=O)c3ccc(C(=O)NCc4ccc5c(c4)OCO5)cc32)c(C)c1 | 138% (inactive) |
| CCCSc1nc2sc3c(c2c(=O)n1-c1ccccc1)CCC(C)C3 (stereo not drawn) | 1% (active) |
| COc1ccc(CCNC(=O)CCc2c(C)c3cc4c(C)coc4cc3oc2=O)cc1 | 90% (inactive) |
| O=C(O)CN1C(=O)/C(=N\N2C(=O)CSC2=S)c2ccccc21 | 90% (inactive) |
